# A number with no mark means an inactive call. Where a call stands in place of a potency, no number is given. Activity calls are given as the source filed them. Unless noted, calls come from the whole dose curve; as a rule, active = well fitted curve in the direction sought with a large enough effect in the repeat runs; inconclusive = weak or mixed curves; inactive = no such curve, though single readings can be large; an effect the other way counts as inactive or inconclusive.
# Experiments:
# Aromatase (Homo sapiens) = Aromatase (Homo sapiens) (UniProt P11511); experiment: qHTS assay to identify aromatase inhibitors (AID 743083); note: series mostly up to about 70 µM; nearly all actives have a fitted effect of over 55% in size
# Sequence of Aromatase (Homo sapiens) (P11511 whole entry, looked up): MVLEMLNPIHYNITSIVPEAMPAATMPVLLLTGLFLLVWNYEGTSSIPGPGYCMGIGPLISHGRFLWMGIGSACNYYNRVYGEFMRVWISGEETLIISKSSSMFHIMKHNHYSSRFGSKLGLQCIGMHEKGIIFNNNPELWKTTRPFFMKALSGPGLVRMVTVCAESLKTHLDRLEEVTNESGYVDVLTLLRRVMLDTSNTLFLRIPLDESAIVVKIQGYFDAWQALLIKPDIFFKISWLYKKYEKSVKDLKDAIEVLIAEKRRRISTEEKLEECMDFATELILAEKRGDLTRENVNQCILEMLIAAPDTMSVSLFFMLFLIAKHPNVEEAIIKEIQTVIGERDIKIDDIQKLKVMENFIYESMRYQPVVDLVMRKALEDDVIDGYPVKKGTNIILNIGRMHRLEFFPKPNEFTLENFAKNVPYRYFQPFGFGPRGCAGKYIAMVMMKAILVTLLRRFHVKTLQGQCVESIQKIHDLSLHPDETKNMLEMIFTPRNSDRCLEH
# [1] = qHTS assay to identify aromatase inhibitors - cell viability counter screen (AID 743084);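 note: cells stimulated with testosterone during compound exposure; nearly all actives have a fitted effect of over 55% in size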
# [2] = biological target: Aryl hydrocarbon receptor (Homo sapiens) (UniProt P35869); experiment: qHTS assay to identify small molecule that activate the aryl hydrocarbon receptor (AhR) signaling pathway (AID 743085);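 note: HG2L7.5c1 human HepG2 liver cells with stably integrated DRE-driven firefly reporter; series mostly up to about 70 µM; nearly all actives have a fitted effect of over 15% in size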
# Sequence of Aryl hydrocarbon receptor (Homo sapiens) (P35869 whole entry, looked up): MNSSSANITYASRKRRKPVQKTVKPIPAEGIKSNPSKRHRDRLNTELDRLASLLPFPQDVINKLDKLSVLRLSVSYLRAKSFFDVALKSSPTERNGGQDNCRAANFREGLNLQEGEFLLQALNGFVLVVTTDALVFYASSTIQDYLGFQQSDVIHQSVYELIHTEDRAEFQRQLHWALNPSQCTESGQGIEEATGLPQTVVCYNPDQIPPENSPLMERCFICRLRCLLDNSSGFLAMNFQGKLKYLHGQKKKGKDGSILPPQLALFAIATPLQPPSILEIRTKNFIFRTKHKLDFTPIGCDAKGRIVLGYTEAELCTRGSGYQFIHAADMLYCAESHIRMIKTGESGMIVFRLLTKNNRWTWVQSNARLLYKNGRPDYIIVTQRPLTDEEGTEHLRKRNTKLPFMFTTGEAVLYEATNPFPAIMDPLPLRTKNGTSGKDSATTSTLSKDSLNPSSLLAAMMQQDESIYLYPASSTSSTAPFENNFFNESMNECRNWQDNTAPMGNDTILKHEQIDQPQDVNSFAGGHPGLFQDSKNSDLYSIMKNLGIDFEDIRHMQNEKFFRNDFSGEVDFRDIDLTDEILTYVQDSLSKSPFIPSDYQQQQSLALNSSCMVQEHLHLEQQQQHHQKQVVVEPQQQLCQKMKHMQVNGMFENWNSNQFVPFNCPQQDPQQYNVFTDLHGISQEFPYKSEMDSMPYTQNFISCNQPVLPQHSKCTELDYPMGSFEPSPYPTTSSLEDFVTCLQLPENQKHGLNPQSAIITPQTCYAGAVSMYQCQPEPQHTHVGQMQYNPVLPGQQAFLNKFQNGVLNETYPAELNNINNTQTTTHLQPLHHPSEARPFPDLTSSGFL
# Procedure, shortened: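 HepG2 cells stably carrying a 20-DRE firefly luciferase reporter (HG2L7.5c1) treated with compound for 24 hr at 37C. Luciferase read by ONE-Glo luminescence, with CellTiter-Fluor viability read first.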
# [3] = qHTS assay to identify small molecule that activate the aryl hydrocarbon receptor (AhR) signaling pathway - cell viability counter screen (AID 743086);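 note: HepG2 liver cells carrying the AhR DRE luciferase reporter; series mostly up to about 70 µM; nearly all actives have a fitted effect of over 45% in size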
# Procedure, shortened: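 HepG2-AhR-luc (HG2L7.5c1) cells, 4000/well, were preincubated 5 h at 37C, exposed to compound in qHTS format for 24 hr at 37C, then given CellTiter-Fluor for 30 min; viability was read as fluorescence in the reporter wells.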
# [4] = biological target: Acetylcholinesterase (Homo sapiens) (UniProt P22303); experiment: Acetylcholinesterase (AChE) small molecule antagonists: fluorescence cell-based qHTS assay (AID 1347398; calls by dose curve; note: nearly all actives have a fitted effect of over 50% in size; note: potency is the fitted concentration of half-maximal effect); settings: Potency: AChE activity; outcome: AChE activity
# Sequence of Acetylcholinesterase (Homo sapiens) (P22303 whole entry, looked up): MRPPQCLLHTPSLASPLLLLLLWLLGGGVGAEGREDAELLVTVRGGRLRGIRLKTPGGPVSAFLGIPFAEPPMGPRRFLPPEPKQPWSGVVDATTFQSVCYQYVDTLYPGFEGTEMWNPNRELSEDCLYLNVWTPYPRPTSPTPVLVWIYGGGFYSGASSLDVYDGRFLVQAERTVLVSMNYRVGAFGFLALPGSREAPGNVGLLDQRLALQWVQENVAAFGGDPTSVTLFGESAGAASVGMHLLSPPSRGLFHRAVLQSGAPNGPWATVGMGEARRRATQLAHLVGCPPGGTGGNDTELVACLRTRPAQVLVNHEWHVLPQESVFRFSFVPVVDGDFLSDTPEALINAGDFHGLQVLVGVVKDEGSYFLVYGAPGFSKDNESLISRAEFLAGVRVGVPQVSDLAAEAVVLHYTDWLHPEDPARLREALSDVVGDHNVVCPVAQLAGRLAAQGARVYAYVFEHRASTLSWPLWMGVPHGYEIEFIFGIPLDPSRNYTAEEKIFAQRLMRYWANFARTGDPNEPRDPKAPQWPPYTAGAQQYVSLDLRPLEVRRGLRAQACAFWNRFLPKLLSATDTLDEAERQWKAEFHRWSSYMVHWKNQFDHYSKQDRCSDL
# Procedure, shortened: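 Cellular AChE inhibition: SH-SY5Y cells treated with test chemical for 30 min at 37 C, then acetylthiocholine hydrolysis followed over 40 min at room temperature via thiocholine-reactive Thiolite Green fluorescence (490/520 nm).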
# [5] = biological target: Acetylcholinesterase (Homo sapiens) (UniProt P22303); experiment: Acetylcholinesterase (AChE) small molecule antagonists: enzyme-based qHTS assay with human liver microsomes (AID 1347399; calls by dose curve; note: nearly all actives have a fitted effect of over 60% in size); settings: Potency: qHTS inhibition; outcome: qHTS inhibition
# Procedure, shortened: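 Recombinant human AChE (50 mU/mL in the enzyme mix) and human liver microsomes (0.25 mg/mL final) were preincubated with compound and NADPH (0.25 mg/mL final) for 30 min at 37 C. Acetylthiocholine/DTNB was then added; thiocholine was read colorimetrically after 10 min at room temperature.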
# [6] = qHTS assay for small molecules that induce genotoxicity in human embryonic kidney cells expressing luciferase-tagged ATAD5 - cell viability (AID 651634; calls by dose curve; note: nearly all actives have a fitted effect of over 25% in size)
# Procedure, shortened: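 HEK293T ATAD5-luc cells, 2,000/well; compound 15.5 hr, 37C/5% CO2; CellTiter-Fluor 30 min, 37C; fluorescence read.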
# [7] = qHTS assay to test for compound auto fluorescence at 535 nm (green) in HEK293 cell free culture (AID 720682)
# Procedure, shortened: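 Green-label autofluorescence (485 nm excitation, 535 nm emission) measured on compound added to cell-free culture medium (DMEM, 10% FBS). Output is expressed relative to fluorescein.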
# [8] = qHTS assay to identify small molecule antagonists of the glucocorticoid receptor (GR) signaling pathway - cell viability counter screen (AID 720693); note: nearly all actives have a fitted effect of over 55% in size
# [9] = qHTS assay for identifying genotoxic compounds that show differential cytotoxicity against isogenic chicken DT40 cell lines with known DNA damage response pathways - wild type cell line (AID 743012); note: nearly all actives have a fitted effect of over 60% in size; note: potency is the fitted concentration of half-maximal effect
# Procedure, shortened: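 CellTiter-Glo luminescence readout of viability in wild type DT40 cells after 40 h compound exposure at 37 C/5% CO2; 300 cells/well; reagent incubated 30 min at room temperature before reading.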
# [10] = qHTS assay for identifying genotoxic compounds that show differential cytotoxicity against isogenic chicken DT40 cell lines with known DNA damage response pathways - Rev3 mutant cell line (AID 743014); note: nearly all actives have a fitted effect of over 55% in size; note: potency is the fitted concentration of half-maximal effect
# [11] = qHTS assay for identifying genotoxic compounds that show differential cytotoxicity against isogenic chicken DT40 cell lines with known DNA damage response pathways - Rad54/Ku70 mutant cell line (AID 743015); note: nearly all actives have a fitted effect of over 60% in size; note: potency is the fitted concentration of half-maximal effect
# [12] = qHTS assay to identify small molecule antagonists of the androgen receptor (AR) signaling pathway - cell viability counter screen (AID 743033; note: nearly all actives have a fitted effect of over 45% in size)
# [13] = qHTS assay to identify small molecule antagonists of the androgen receptor (AR) signaling pathway using the MDA cell line - cell viability counter screen (AID 743041; note: nearly all actives have a fitted effect of over 45% in size)
# Procedure, shortened: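 qHTS viability read-out; MDA-kb2 AR-luc; R1881-stimulated; 16 h exposure at 37C, 0% CO2; CellTiter-Fluor, 30 min; fluorescence intensity.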
# [14] = qHTS assay to identify small molecule antagonists of the thyroid receptor (TR) signaling pathway - cell viability counter screen (AID 743064); note: nearly all actives have a fitted effect of over 50% in size
# Procedure, shortened: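 GH3.TRE-Luc rat pituitary cells dosed after 4 hr plating, co-stimulated with T3 at 1 nM final, incubated 23.5 h at 37 C. Viability measured in the same wells by CellTiter-Fluor fluorescence after 30 min further at 37 C.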
# [15] = tested on: thyroid hormone receptor (rat, GH3 cells); experiment: qHTS assay to identify small molecule agonists of the thyroid receptor (TR) signaling pathway (AID 743066; calls by dose curve)
# [16] = qHTS assay to identify small molecule antagonists of the estrogen receptor alpha (ER-alpha) signaling pathway using the BG1 cell line - cell viability counter screen (AID 743081);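 note: compound given together with 17beta-estradiol as the ER stimulus; series mostly up to about 70 µM; nearly all actives have a fitted effect of over 45% in size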
# [17] = qHTS assay for small molecule agonists of the p53 signaling pathway (AID 651631; calls by dose curve; note: nearly all actives have a fitted effect of over 15% in size)
# Procedure, shortened: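 HCT-116 cells carrying a beta-lactamase reporter under p53 response elements were dosed with compound for 16 h at 37 °C. LiveBLAzer B/G FRET substrate was then added for 2 h at room temperature, and fluorescence intensity was read to detect pathway agonism.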
# [18] = qHTS assay for small molecules that induce genotoxicity in human embryonic kidney cells expressing luciferase-tagged ATAD5 (AID 651632); note: nearly all actives have a fitted effect of over 15% in size
# Procedure, shortened: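 Luminescence read-out: after 16 hr compound exposure at 37C, ATAD5-luciferase HEK293T cells received Amplite, 30 min RT, then CCD imaging. A rise in signal marks genotoxic stress.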
# [19] = qHTS assay to test for compound auto fluorescence at 590 nm (red) in HepG2 cells (AID 720674)
# Procedure, shortened: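 Intrinsic compound fluorescence in the red window (Ex/Em 540/590 nm) is measured in attached HepG2 cells exposed for 1 hr, DMSO vehicle as baseline, benchmarked to Rose Bengal sodium.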
# [20] = qHTS assay to test for compound auto fluorescence at 535 nm (green) in HepG2 cells (AID 720675)
# [21] = qHTS assay to test for compound auto fluorescence at 460 nm (blue) in HEK293 cells (AID 720678)
# Procedure, shortened: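 Auto fluorescence in the blue band was quantified as triamterene equivalency. HEK293 cells were seeded at 2,000/well, dosed after a 4-5 hr attachment, and kept overnight at 37C before the 405/460 nm reading.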
# [22] = qHTS assay to test for compound auto fluorescence at 590 nm (red) in HEK293 cells (AID 720679)
# Procedure, shortened: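 Autofluorescence equivalency to Rose Bengal sodium, 540/590nm, in HEK293 cells exposed overnight to 23 nL compound per well.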
# [23] = qHTS assay to test for compound auto fluorescence at 535 nm (green) in HEK293 cells (AID 720680)
# [24] = qHTS assay to test for compound auto fluorescence at 460 nm (blue) in HEK293 cell free culture (AID 720681)
# Procedure, shortened: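 Test compounds were pinned into cell-free culture medium (DMEM with 10% FBS) and fluorescence was read directly at Ex/Em 405/460 nm. Signals were expressed as fluorescence equivalents of triamterene, with DMSO vehicle as control.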
# [25] = qHTS assay to test for compound auto fluorescence at 590 nm (red) in HepG2 cell free culture (AID 720684)
# Procedure, shortened: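 Readout: intrinsic compound fluorescence at 590 nm emission after 540 nm excitation, scaled to Rose Bengal sodium. Matrix was cell-free MEM with 10% FBS; DMSO vehicle wells served as control.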
# [26] = qHTS assay to test for compound auto fluorescence at 460 nm (blue) in HepG2 cell free culture (AID 720685)
# Procedure, shortened: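 Cell-free plates of MEM plus 10% FBS received 23 nL compound or DMSO vehicle; blue-channel (405/460 nm) intensity scored against triamterene as reference fluorophore.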
# [27] = qHTS assay to test for compound auto fluorescence at 535 nm (green) in HepG2 cell free culture (AID 720686)
# [28] = qHTS assay to test for compound auto fluorescence at 460 nm (blue) in HepG2 cells (AID 720687)
# Procedure, shortened: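 Cells (2,000/well in MEM with 10% FBS) attached overnight at 37 C, then were exposed to compound or DMSO for 1 hr at 37 C, 5% CO2. Fluorescence read at Ex/Em 405/460 nm, expressed as triamterene-equivalent signal.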
# [29] = biological target: Glucocorticoid receptor (Homo sapiens) (UniProt P04150); experiment: qHTS assay to identify small molecule agonists of the glucocorticoid receptor (GR) signaling pathway (AID 720691; active = well fitted activation curve with a large enough effect in the signal ratio in the repeat runs, not every such curve was filed as active; inconclusive = weak or mixed curves, or effect the other way; inactive = no such curve, though single readings can be large or run the other way; the % refers to the signal ratio)
# Sequence of Glucocorticoid receptor (Homo sapiens) (P04150 whole entry, looked up): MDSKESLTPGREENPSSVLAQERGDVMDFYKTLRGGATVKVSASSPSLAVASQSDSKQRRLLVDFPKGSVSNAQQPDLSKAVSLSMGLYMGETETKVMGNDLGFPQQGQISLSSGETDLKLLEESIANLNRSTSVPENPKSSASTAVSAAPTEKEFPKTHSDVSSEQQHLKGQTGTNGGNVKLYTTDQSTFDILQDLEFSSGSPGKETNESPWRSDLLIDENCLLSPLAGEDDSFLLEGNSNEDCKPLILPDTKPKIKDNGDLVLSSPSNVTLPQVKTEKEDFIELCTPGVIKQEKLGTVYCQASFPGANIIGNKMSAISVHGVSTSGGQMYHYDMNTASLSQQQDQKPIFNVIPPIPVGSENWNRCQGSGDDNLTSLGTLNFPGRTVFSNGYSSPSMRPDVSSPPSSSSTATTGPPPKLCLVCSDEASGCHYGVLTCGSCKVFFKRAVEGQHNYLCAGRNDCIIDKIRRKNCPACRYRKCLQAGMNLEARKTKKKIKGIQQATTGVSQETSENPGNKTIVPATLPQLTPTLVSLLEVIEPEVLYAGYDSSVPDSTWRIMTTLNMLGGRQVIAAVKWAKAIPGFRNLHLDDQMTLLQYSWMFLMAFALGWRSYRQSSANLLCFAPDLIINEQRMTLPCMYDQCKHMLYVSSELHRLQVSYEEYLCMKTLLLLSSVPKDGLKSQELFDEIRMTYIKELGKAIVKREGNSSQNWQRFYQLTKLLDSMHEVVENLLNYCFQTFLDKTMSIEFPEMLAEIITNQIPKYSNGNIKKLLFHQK
# Procedure, shortened: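 HeLa GR-bla reporter line; cells pre-incubated 4 h, compound in DMSO 18 h at 37 C; LiveBLAzer B/G FRET substrate 2 h RT; fluorescence intensity read-out.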
# [30] = biological target: Glucocorticoid receptor (Homo sapiens) (UniProt P04150); experiment: qHTS assay to identify small molecule antagonists of the glucocorticoid receptor (GR) signaling pathway (AID 720692; active = well fitted inhibition curve with a large enough effect in the signal ratio in the repeat runs, not every such curve was filed as active; inconclusive = weak or mixed curves, or effect the other way; inactive = no such curve, though single readings can be large or run the other way; the % refers to the signal ratio; note: potency is the fitted concentration of half-maximal effect)
# Procedure, shortened: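 Read-out: beta-lactamase FRET substrate fluorescence, 2 h at room temperature, in HeLa cells stably carrying a GRE-driven bla reporter. Compounds were co-incubated with 5 nM dexamethasone agonist (final) for 18 h at 37 C.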
# [31] = qHTS assay to identify small molecule antagonists of the estrogen receptor alpha (ER-alpha) signaling pathway - cell viability counter screen (AID 743074; calls by dose curve)
# [32] = biological target: Estrogen receptor (Homo sapiens) (UniProt P03372); experiment: qHTS assay to identify small molecule agonists of the estrogen receptor alpha (ER-alpha) signaling pathway (AID 743075; calls by dose curve;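 note: HEK293 GripTite cells with ER-alpha and UAS-driven beta-lactamase reporter; potency is the fitted concentration of half-maximal effect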)
# Sequence of Estrogen receptor (Homo sapiens) (P03372 whole entry, looked up): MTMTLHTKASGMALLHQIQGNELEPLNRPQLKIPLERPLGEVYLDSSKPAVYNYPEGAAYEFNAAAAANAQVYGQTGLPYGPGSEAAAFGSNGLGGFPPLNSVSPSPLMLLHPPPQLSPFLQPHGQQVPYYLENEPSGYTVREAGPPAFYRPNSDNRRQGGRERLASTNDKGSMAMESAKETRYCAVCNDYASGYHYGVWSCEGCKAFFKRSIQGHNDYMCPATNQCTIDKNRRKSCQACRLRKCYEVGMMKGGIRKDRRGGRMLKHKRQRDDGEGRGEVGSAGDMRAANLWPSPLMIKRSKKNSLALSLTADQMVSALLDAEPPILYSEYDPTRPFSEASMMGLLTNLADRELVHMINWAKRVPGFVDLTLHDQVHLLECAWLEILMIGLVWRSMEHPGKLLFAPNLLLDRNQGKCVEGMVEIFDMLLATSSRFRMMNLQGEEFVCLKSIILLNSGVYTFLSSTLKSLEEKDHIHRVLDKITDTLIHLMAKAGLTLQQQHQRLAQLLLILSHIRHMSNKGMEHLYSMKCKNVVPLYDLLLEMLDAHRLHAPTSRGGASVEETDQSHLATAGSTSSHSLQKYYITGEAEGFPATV
# [33] = biological target: Estrogen receptor (Homo sapiens) (UniProt P03372); experiment: qHTS assay to identify small molecule agonists of the estrogen receptor alpha (ER-alpha) signaling pathway using the BG1 cell line (AID 743079); note: potency is the fitted concentration of half-maximal effect; nearly all actives have a fitted effect of over 20% in size
# [34] = biological target: Peroxisome proliferator-activated receptor gamma (Homo sapiens) (UniProt P37231); experiment: qHTS assay to identify small molecule agonists of the peroxisome proliferator-activated receptor gamma (PPARg) signaling pathway (AID 743094; active = well fitted activation curve with a large enough effect in the signal ratio in the repeat runs, not every such curve was filed as active; inconclusive = weak or mixed curves, or effect the other way; inactive = no such curve, though single readings can be large or run the other way; the % refers to the signal ratio)
# Sequence of Peroxisome proliferator-activated receptor gamma (Homo sapiens) (P37231 whole entry, looked up): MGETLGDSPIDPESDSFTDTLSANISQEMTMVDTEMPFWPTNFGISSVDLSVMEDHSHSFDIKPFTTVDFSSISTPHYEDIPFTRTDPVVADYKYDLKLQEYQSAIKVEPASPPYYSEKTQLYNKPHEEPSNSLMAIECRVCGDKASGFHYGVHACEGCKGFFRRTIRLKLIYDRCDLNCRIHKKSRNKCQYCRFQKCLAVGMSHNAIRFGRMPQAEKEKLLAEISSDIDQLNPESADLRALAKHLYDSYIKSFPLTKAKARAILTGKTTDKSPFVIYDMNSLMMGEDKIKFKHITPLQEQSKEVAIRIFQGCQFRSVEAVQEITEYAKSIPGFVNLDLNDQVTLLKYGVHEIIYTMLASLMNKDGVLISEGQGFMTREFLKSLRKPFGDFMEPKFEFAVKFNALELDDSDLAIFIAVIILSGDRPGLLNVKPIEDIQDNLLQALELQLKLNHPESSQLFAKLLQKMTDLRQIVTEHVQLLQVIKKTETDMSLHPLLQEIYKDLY
# Procedure, shortened: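 HEK293H PPARg-bla cells, 5 h settle at 37C/5% CO2; compound (DMSO) 17 h, 37C; B/G FRET substrate 1 h RT; fluorescence intensity read-out. qHTS format.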
smiles,measurement,setting,value
COc1cc(C[C@H](C)N)c(OC)cc1Br,Potency,Aromatase (Homo sapiens),inactive
same,outcome,[1],inactive
same,outcome,[2],inactive
same,Potency,[3],inactive
Cc1ccc(CCn2c3c(c4cc(Cl)ccc42)CN(C)CC3)cn1,Potency,[4],19.5 µM (active)
same,Potency,[5],inactive
COc1cc(OC)nc(NC(=O)NS(=O)(=O)Nc2ccccc2C(=O)N(C)C)n1,Potency,[4],inactive
same,Potency,[5],inactive
C=CC(=O)OCCN(CC)CC,Potency,[5],inactive
COc1cccc2c1C(=O)c1c(O)c3c(c(O)c1C2=O)C[C@@](O)(C(=O)CO)C[C@@H]3O[C@H]1C[C@H](N)[C@H](O[C@@H]2CCCCO2)[C@H](C)O1,Potency,[5],inactive
CCCCCCCCCCC[C@@H](C[C@@H]1OC(=O)[C@H]1CCCCCC)OC(=O)[C@H](CC(C)C)NC=O,Potency,[5],inactive
O=[N+]([O-])O[C@@H]1CO[C@H]2[C@@H]1OC[C@@H]2O,Potency,Aromatase (Homo sapiens),inactive
same,outcome,[2],inactive
CC[C@@]1([C@@H]2O[C@@H]([C@H]3O[C@@](O)(CO)[C@H](C)C[C@@H]3C)C[C@@H]2C)CC[C@H]([C@]2(C)CC[C@]3(C[C@H](O)[C@@H](C)[C@@H]([C@@H](C)[C@@H](OC)[C@H](C)C(=O)O)O3)O2)O1 (stereo in doubt),Potency,Aromatase (Homo sapiens),inactive
same,outcome,[2],inactive
CCN(CC)CCNC(=O)c1cc(Br)c(N)cc1OC,Potency,[5],inactive
COc1cccc(-c2ccc(/C=C\CN3CCCCCC3)cc2Cl)c1,Potency,[4],31.6 µM (active)
same,Potency,[5],inactive
Cc1nc2n(c(=O)c1CCN1CCC(c3noc4cc(F)ccc34)CC1)CCC[C@H]2O,"activity change, negative = inhibition",[4],-17.1% [at 23.8 µM]
same,"activity change, negative = inhibition",[5],-2.77% [at 23.6 µM]
C1CCc2nnnn2CC1,Potency,Aromatase (Homo sapiens),inactive
same,outcome,[2],inactive
Cc1nc(Nc2ncc(C(=O)Nc3c(C)cccc3Cl)s2)cc(N2CCN(CCO)CC2)n1,Potency,[5],inactive
O=C(O)c1ccccc1[O-].O=C(O)c1ccccc1[O-].[Zn+2],Potency,[6],inactive
same,outcome,[7],inactive
same,Potency,[8],inactive
same,Potency,[9],inactive
same,Potency,[10],inactive
same,Potency,[11],inactive
same,Potency,[12],inactive
same,outcome,[13],inactive
same,Potency,[14],inactive
same,outcome,[15],inactive
same,Potency,[16],inactive
same,Potency,[3],inactive
Nc1cc(Cl)c(O)c(Cl)c1,Potency,[5],inactive
Nc1ncnc2c1ncn2CCOCP(=O)(O)O,Potency,[17],inactive
same,Potency,Aromatase (Homo sapiens),inactive
CCOc1ccc(Cc2nccc3cc(OCC)c(OCC)cc23)cc1OCC,Potency,[4],15.5 µM (active)
same,Potency,[5],inactive
C[C@]12CC[C@H]3[C@@H](CCC4=CC(=O)CC[C@@]43C)[C@@H]1CC[C@@H]2OC(=O)CCc1ccccc1,outcome,[18],inactive
same,Potency,[6],inactive
same,outcome,[19],inactive
same,outcome,[20],inactive
same,outcome,[21],inactive
same,outcome,[22],inactive
same,outcome,[23],inactive
same,outcome,[24],inactive
same,outcome,[7],inactive
same,outcome,[25],inactive
same,outcome,[26],inactive
same,outcome,[27],inactive
same,outcome,[28],inactive
same,outcome,[29],inactive
same,Potency,[30],6.16 µM (active)
same,Potency,[9],5.45 µM (active)
same,Potency,[10],8.63 µM (active)
same,Potency,[11],8.63 µM (active)
same,Potency,[12],inactive
same,outcome,[13],inactive
same,Potency,[14],inactive
same,outcome,[15],inactive
same,Potency,[31],inactive
same,Potency,[32],3.89 µM [inconclusive] (active)
same,Potency,[33],0.0306 µM (active)
same,Potency,[16],inactive
same,Potency,Aromatase (Homo sapiens),inactive
same,outcome,[1],inactive
same,outcome,[2],inactive
same,Potency,[3],inactive
same,outcome,[34],inactive

# Reference: PubChem BioAssay (Tox21)
